High-throughput results from PubChem.
A selection: hits, their analogues and other compounds. The true share with any hit is near 6%.
D3 ag – agonists of human D3 dopamine receptor; P35462; actives 0.58% (n = 410,000); max activation, %; D3R DiscoveRx beta-arrestin cells, luminescence, 90 min; in the data active means max activation above about 30%; further: 0% is about no effect
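Cells at 1500/well, incubated overnight, then treated with pinned compounds (dopamine as control) for 90 min at 37 degrees C. DiscoveRx reagent added for 30 - 60 minutes at room temperature; luminescence read.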
D1 antagonist – human D1 dopamine receptor antagonism. P21728. HEK293 TREx D1 cells, calcium flux, dopamine EC80; hits give low values. activity change, negative = inhibition, % at 10 µM. actives 3.2% (n = 360,000); in the data active means activity change below about -30%; further: on the % scale 0 is the no-effect control and ±100 the full control effect
Target sequence (P21728 whole entry, looked up): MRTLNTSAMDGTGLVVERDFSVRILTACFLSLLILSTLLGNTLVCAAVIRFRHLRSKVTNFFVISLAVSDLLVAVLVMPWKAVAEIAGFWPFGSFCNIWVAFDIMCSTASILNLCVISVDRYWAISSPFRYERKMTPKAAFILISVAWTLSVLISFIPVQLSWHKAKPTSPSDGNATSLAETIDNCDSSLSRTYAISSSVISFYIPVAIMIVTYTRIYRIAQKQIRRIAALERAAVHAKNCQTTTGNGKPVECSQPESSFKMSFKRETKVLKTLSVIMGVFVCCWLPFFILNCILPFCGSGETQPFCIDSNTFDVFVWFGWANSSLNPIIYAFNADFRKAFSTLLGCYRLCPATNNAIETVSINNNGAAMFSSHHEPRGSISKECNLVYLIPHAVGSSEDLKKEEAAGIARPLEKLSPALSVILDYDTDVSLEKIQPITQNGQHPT
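Inducible Hek293 Trex D1 cells (tetracycline, overnight, 30 C). Calcium dye 30–90 min RT. Antagonist mode: EC80 dopamine added after 180 s compound read.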
DRD3 antagonist – D3 dopamine receptor (human) antagonism; P35462; D3R cells, DiscoveRx beta-arrestin luminescence, antagonist mode; hits give low values; max response, negative = inhibition, %; actives 2.5% (n = 360,000); AID 652054; in the data active means max response below about -50%; inconclusive means no clear call, values can overlap the other calls; further: on the % scale 0 is the no-effect control and ±100 the full control effect
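Cells plated overnight at 1500 cells/well, then exposed to library compounds with dopamine controls for 90 minutes at 37 degrees C. DiscoveRx reagent added for 30–60 minutes at room temperature; luminescence read, quantitative HTS format.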
D1 PAM – human D1 dopamine receptor positive modulation; actives 0.036% (n = 360,000); HEK293 TREx D1 cells, calcium flux, dopamine EC20 potentiation; P21728; potentiation, % at 10 µM; in the data active means potentiation above about 30%; further: 0% is about no effect
D1 ag – activates the human D1 dopamine receptor; P21728; HEK293 T-REx D1 cells, calcium flux, agonist mode; activation, % at 2 µM; actives 1% (n = 360,000); in the data active means activation above about 30%; further: 0% is about no effect
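Agonism was scored from calcium flux recorded over 180 s (1 read/s) after pintool compound addition, following a 10-cycle baseline. Cells were inducible force-coupled HEK293 TREx D1, plated overnight at 30 C and loaded with no-wash calcium dye.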
An asterisk follows results filed as active; ? = inconclusive; . = no result given; ! = a repeat was not active.

SMILES | D3 ag | D1 antagonist | DRD3 antagonist | D1 PAM | D1 ag
O=C1CC(c2ccco2)CC2=C1C(c1ccc(O)cc1)n1nc(C(F)(F)F)nc1N2 (stereo not drawn) | . | -9 | . | -1 | 2
Cc1cccc(NC(=O)Cn2c(=O)n(CCC(=O)N3CCc4ccccc4C3)c(=O)c3ccccc32)c1 | -1 | -18 | . | 1 | 3
Cc1nnc(NC(=O)c2ccc(S(=O)(=O)N3CCCCCC3)cc2)o1 | -3 | 9 | -72* | -4 | 1
Cc1cc(C)c([N+](=O)[O-])cc1-c1ccc(/C=N/c2c(-c3ccco3)nc3ccccn23)o1 | 1 | -50* | 0 | 1 | 2
Nc1c([N+](=O)[O-])cc2c3c(cccc13)CC2 | -7 | . | -73* | . | .
O=S1(=O)CC/C(=N/Nc2ccc(C(F)(F)F)cn2)c2cc(F)ccc21 | -8 | -52* | -14 | 11 | 0
COc1c(C)cc(Br)cc1C(=O)Nc1ccc(S(N)(=O)=O)cc1 | 1 | -61* | 9 | -6 | 1
CC(C)c1ccccc1NS(=O)(=O)c1cccs1 | 4 | -5 | -5 | -1 | -1
COCCCNC(=O)CSc1nc2cc3c(cc2c(=O)n1CCCC(=O)NCc1ccc2c(c1)OCO2)OCO3 | 6 | 12 | . | -3 | -1
Cc1nc2c(-c3ccccc3)c(C)nn2c(C)c1CCC(=O)NCc1ccco1 | 0 | -43* | 4 | -16 | 0
Cc1[nH]n2c(=O)c3c(nc2c1-c1ccccc1)CCC3 | -29 | 3 | ? | -4 | 3
CSc1ccc(/C=N/n2c(COc3ccccc3)n[nH]c2=S)cc1 | -10 | -18 | ? | -1 | 2
CCN(CC)CCCNC(=O)CCCn1c(=O)[nH]c2ccc(Br)cc2c1=O | -7 | -31* | . | 3 | 0
CCOC(=O)C1CCCN(S(=O)(=O)c2ccc3c(c2)CCCN3C(C)=O)C1 (stereo not drawn) | 7 | -4 | . | -3 | 7
CCC1Nc2ncnc(N3CCOCC3)c2N(Cc2ccc(C)cc2)C1=O (stereo not drawn) | 6 | -18 | -2 | 3 | 2
COc1ccc(N2CCN(c3csc4ccc(Cl)cc4c3=O)CC2)cc1 | 2 | 10 | . | 0 | 43*
COc1cc(CNCCN2CCOCC2)ccc1OCc1cccc(Cl)c1 | -7 | -4 | 3 | 0 | 10
CCN1CCN(c2ccc(NC(=O)COc3ccccc3Cl)cc2)CC1 | 2 | -42* | -64* | -16 | 9
CSC1=NSC2=NC(=O)/C(=C\c3cccs3)C(=N)N12 | -3 | -3 | -15 | -22 | 5
CC(=O)N1CCN(CC(=O)Nc2ccc([N+](=O)[O-])cc2Br)CC1 | 6 | -11 | -4 | -6 | 5
O=C(CCCSc1ccccc1)Nc1cccc(CO)c1 | 2 | -34* | -2 | . | 7
Cc1ccc(NCc2cccn2-c2nnc(N3CCC(C(=O)NCc4ccc(F)cc4)CC3)s2)cc1 | -7 | -13 | . | -6 | 0
O=S(=O)(c1ccc(Cl)cc1)N1CCN(c2nc(-c3ccc(F)cc3)nc3cc(Cl)ccc23)CC1 | . | 5 | . | 5 | 1
CCCn1cnc2c(c1=O)c1nc3ccccc3nc1n2CCc1ccccc1 | 19 | -4 | -53* | -2 | 1
Cn1ccsc1=NC(=O)c1ccccc1F | 1 | -5 | 13 | -6 | 1
SMILES | D3 ag | D1 antagonist | DRD3 antagonist | D1 PAM | D1 ag
COc1cc([N+](=O)[O-])c2nc(C(=O)O)ccc2c1 | 2 | . | -10 | . | .
COc1ccc(C(=O)N2c3ccccc3C(C)(c3ccc(Cl)cc3)CC2(C)C)cc1 (stereo not drawn) | 1 | 6 | . | 0 | 2
COc1ccc(OC)c(NC(=O)CCN2CCN(c3ccccc3)CC2)c1 | 30* | 2 | -53* | 6 | 3
CCCN1C(=O)/C(=C2\SC(N3CCCCC3)=NC2=O)c2ccccc21 | -2 | 5 | 31 | -4 | 2
CC(C)CNC(=S)NC1CC2CCCC(C1)N2Cc1ccco1 (stereo not drawn) | -12 | 19 | -20 | -10 | 0
Cc1ccc(NC(=O)c2c(C)oc3nc(C)nc(N4CCCC4)c23)c(C)c1 | 1 | 2 | . | -4 | -1
Cc1ccc(CNC(=O)[C@H]2O[C@@H](n3ccc(N)nc3=O)[C@H](O)[C@@H]2O)o1 | -24 | . | -126* | . | .
COc1cc(-c2nc(C(=O)NCC3CCCO3)cc3c2[nH]c2ccccc23)cc(OC)c1OC (stereo not drawn) | 33* | 3 | 88 | -1 | 1
CCCCCCCCCn1c2c(c(=N)c3c1CCC3)CCC2 | -3 | 21 | -56* | -1 | -2
Cc1cc(=O)oc(C)c1C(=O)OC(C(=O)c1ccccc1)c1ccccc1 (stereo not drawn) | 5 | -42* | 3 | -4 | 1
CCCNC(=S)NCCN1CCCCC1 | -1 | 5 | -63* | -7 | 0
COc1ccccc1CNC(=O)Cc1csc2nc(-c3ccccc3)cn12 | 6 | -35* | . | -3 | -2
COc1ccc(Br)cc1CNC(=O)CCSCc1ccc(C)cc1 | 5 | -3 | . | 2 | 12
COc1ccc(S(=O)(=O)N(C)c2ccc(C(=O)Nc3cccnc3)cc2)cc1 | 3 | -33* | 5 | -2 | 3
COc1ccccc1C1c2[nH]c3ccccc3c2CCN1Cc1ccc(NC(C)=O)s1 (stereo not drawn) | -8 | 12 | -25 | 4 | 2
COc1ccc(CCNC(=O)CCCn2ncn3c(cc4occc43)c2=O)c(OC)c1 | 24 | -4 | 8 | -17 | 1
O=C(O)c1cccc(NC(=S)NC(=O)c2cncc(Br)c2)c1 | -11 | . | -63* | . | .
COc1ccccc1/C=C/CN1CCN(c2ccccc2)CC1 | 19 | -54* | -64* | -8 | 2
Cc1ccc2[nH]c(=O)c3cc(C(=O)N4CCN(c5ccccc5)CC4)sc3c2c1 | -1 | 9 | . | 3 | -1
N#CC(C#N)=C/C(C#N)=C(/N)N1CCN(c2ccc(Cl)cc2)CC1 | 22 | -40* | 8 | -4 | 4
O=C(Nc1nc(-c2ccccn2)cs1)c1cc(S(=O)(=O)N2CCOCC2)ccc1F | -28 | -12 | -77* | 1 | 0
Cc1nccn1CC1CCc2c(c3ccccc3n2C)C1=O (stereo not drawn) | 4 | -1 | 8 | -7 | 0
O=C1CCC[C@H]2c3[nH]c4ccccc4c3CCN12 | -22 | . | -51* | . | .
COc1cc(CCC(=O)OCC(=O)Nc2ccc(F)cc2F)cc(OC)c1OC | 19 | -48* | 5 | -2 | 16
Cc1ccc(C(=O)NC2(C(F)(F)F)C(=O)Nc3c2c(=O)[nH]c(=O)n3CCc2ccccc2)cc1 (stereo not drawn) | -9 | -40* | . | -6 | 0
COc1ccc(N2C(=O)c3ccccc3NC(=O)C2C(=O)Nc2ccc(N3CCOCC3)cc2)cc1 (stereo not drawn) | 8 | . | 21 | . | .
CCOC(=O)c1c(C)[nH]c(C(=O)CN2C(=O)NC(C)(c3ccc(C)cc3)C2=O)c1C (stereo not drawn) | 5 | 1 | 2 | 0 | 54*
CCCCn1c(=N)c(S(=O)(=O)c2ccc(C)cc2)cc2c(=O)n3cc(C)ccc3nc21 | 8 | -2 | . | 3 | 5
